Assay results: PubChem BioAssay AID1159580 (chemical genetic matrix, 2015)
The whole screen tested about 5,500 compounds, of which about 2,000 (36%) were called active. Inconclusive results (about 18%) are left out. Rule as the data show it: active = normalized growth mostly below about 0.91 (no sharp cut-off); inconclusive = no clear call, values can overlap the other calls; inactive = mostly above about 0.92. Some of the results follow.

Test: chemical genetic growth profiling, strain panel (AID 1159580);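 also: tested at 20 µM; growth read once vehicle control cultures reached saturation at 30 °C; 1 = growth at the plate median or of vehicle wells; lower values mean less growth of the strain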
Conditions: S. cerevisiae deletion strains, growth OD

Measured: normalized growth

O=S(=O)(O)c1cc(N=C=S)ccc1/C=C/c1ccc(N=C=S)cc1S(=O)(=O)O
inactive: locus YAL021C, strain ccr4, stronger effect = lower value 1.03 | locus YAL026C, strain drs2, stronger effect = lower value 1.01 | locus YAL030W, strain snc1, stronger effect = lower value 1.02 | locus YBL061C, strain skt5, stronger effect = lower value 1.03 | locus YBR009C, strain hhf1, stronger effect = lower value 1.05 | locus YBR023C, strain chs3, stronger effect = lower value 1.02 | locus YBR171W, strain sec66, stronger effect = lower value 1.04 | locus YBR231C, strain swc5, stronger effect = lower value 1.03 | locus YBR279W, strain paf1, stronger effect = lower value 1.01 | locus YCL011C, strain gbp2, stronger effect = lower value 1.02 | locus YCL016C, strain dcc1, stronger effect = lower value 1.03 | locus YCL061C, strain MRC1, stronger effect = lower value 1.02 | locus YCL069W, strain vba3, stronger effect = lower value 1.02 | locus YCR088W, strain abp1, stronger effect = lower value 1.02 | locus YDL005C, strain med2, stronger effect = lower value 1.03 | locus YDL040C, strain nat1, stronger effect = lower value 1.02 | locus YDR001C, strain nth1, stronger effect = lower value 1.02 | locus YDR069C, strain doa4, stronger effect = lower value 1.05 | locus YDR137W, strain rgp1, stronger effect = lower value 1.01 | locus YDR159W, strain sac3, stronger effect = lower value 1.06 | locus YDR195W, strain ref2 1.03 | locus YDR297W, strain sur2, stronger effect = lower value 1.03 | locus YDR334W, strain swr1, stronger effect = lower value 1.02 | locus YDR335W, strain msn5, stronger effect = lower value 1.03 | locus YDR392W, strain spt3, stronger effect = lower value 0.919 | locus YEL003W, strain gim4, stronger effect = lower value 1.02 | locus YEL037C, strain rad23, stronger effect = lower value 1.02 | locus YEL061C, strain CIN8 (second series), stronger effect = lower value 1.02 | locus YER015W, strain faa2, stronger effect = lower value 1.03 | locus YER016W, strain bim1, stronger effect = lower value 1.03 | locus YER111C, strain swi4, stronger effect = lower value 1.03 | locus YER155C, strain BEM2 (second series), stronger effect = lower value 1.04 | locus YFR010W, strain ubp6, stronger effect = lower value 1.03 | locus YGL167C, strain pmr1, stronger effect = lower value 1.03 | locus YGL173C, strain kem1, stronger effect = lower value 1.04 | locus YGL227W, strain vid30, stronger effect = lower value 1.03 | locus YGL240W, strain doc1, stronger effect = lower value 1.03 | locus YGL253W, strain hxk2, stronger effect = lower value 1.03 | locus YHR013C, strain ard1, stronger effect = lower value 1.04 | locus YHR027C, strain rpn1, stronger effect = lower value 1.02 | locus YHR030C, strain SLT2, stronger effect = lower value 0.996 | locus YHR079C, strain IRE1, stronger effect = lower value 1.04 | locus YHR142W, strain chs7, stronger effect = lower value 1.04 | locus YJL092W, strain hpr5, stronger effect = lower value 1.01 | locus YJL095W, strain BCK1 (second series), stronger effect = lower value 1.02 | locus YJL095W, strain BCK1, stronger effect = lower value 0.99 | locus YJL115W, strain asf1, stronger effect = lower value 1.02 | locus YJL129C, strain trk1, stronger effect = lower value 1.06 | locus YJL154C, strain vps35, stronger effect = lower value 1.02 | locus YJL164C, strain tpk1, stronger effect = lower value 0.994 | locus YJL166W, strain qcr8, stronger effect = lower value 1.02 | locus YJL187C, strain SWE1, stronger effect = lower value 1.02 | locus YJR066W, strain TOR1, stronger effect = lower value 0.924 | locus YKL160W, strain elf1, stronger effect = lower value 1.02 | locus YKR026C, strain gcn3, stronger effect = lower value 1.02 | locus YKR091W, strain srl3, stronger effect = lower value 1.03 | locus YLL001W, strain dnm1, stronger effect = lower value 1.01 | locus YLL026W, stronger effect = lower value 1.01 | locus YLL041C, strain sdh2, stronger effect = lower value 1.02 | locus YLR027C, strain aat2, stronger effect = lower value 1.02 | locus YLR113W, strain HOG1, stronger effect = lower value 1.11 | locus YLR221C, strain rsa3, stronger effect = lower value 1.02 | locus YLR258W, strain gsy2, stronger effect = lower value 1.03 | locus YLR262C, strain YPT6 (second series), stronger effect = lower value 1.04 | locus YLR320W, strain mms22, stronger effect = lower value 1.05 | locus YLR342W, strain FKS1, stronger effect = lower value 1.04 | locus YLR357W, strain rsc2, stronger effect = lower value 0.993 | locus YLR370C, strain arc18, stronger effect = lower value 1.03 | locus YLR384C, strain iki3, stronger effect = lower value 1.03 | locus YML120C, strain ndi1, stronger effect = lower value 1.01 | locus YMR058W, strain fet3, stronger effect = lower value 1.01 | locus YMR125W, strain sto1, stronger effect = lower value 1.03 | locus YMR129W, stronger effect = lower value 1.02 | locus YMR205C, strain PFK2, stronger effect = lower value 1.06 | locus YMR231W, strain pep5, stronger effect = lower value 1.02 | locus YNL071W, strain lat1, stronger effect = lower value 1.02 | locus YNL183C, strain NPR1, stronger effect = lower value 0.961 | locus YNL209W, strain ssb2, stronger effect = lower value 1.03 | locus YNL248C, strain rpa49, stronger effect = lower value 1 | locus YNL322C, strain KRE1 (second series), stronger effect = lower value 1.03 | locus YNR049C, strain mso1, stronger effect = lower value 1.03 | locus YOR001W, strain rrp6, stronger effect = lower value 0.999 | locus YOR070C, strain gyp1, stronger effect = lower value 1.01 | locus YOR080W, strain dia2, stronger effect = lower value 1.04 | locus YOR083W, strain WHI5, stronger effect = lower value 1.01 | locus YOR106W, strain vam3, stronger effect = lower value 1.04 | locus YOR231W, strain MKK1, stronger effect = lower value 1.03 | locus YOR265W, strain rbl2, stronger effect = lower value 1.02 | locus YOR270C, strain vph1, stronger effect = lower value 1.04 | locus YOR290C, strain snf2, stronger effect = lower value 0.954 | locus YPL051W, strain arl3, stronger effect = lower value 0.994 | locus YPL078C, strain atp4, stronger effect = lower value 1.02 | locus YPL106C, strain sse1, stronger effect = lower value 1.05 | locus YPL240C, strain hsp82, stronger effect = lower value 1.03 | locus YPL256C, strain CLN2, stronger effect = lower value 1.11
